Most compounds without a hit are left out; they make up all but 19% or so of the library.
DT40 TDP1 CPT: qHTS for Inhibitors of human tyrosyl-DNA phosphodiesterase 1 (TDP1): qHTS in cells in presence of CPT | AID 686979, 2013 | actives 12% (n = 420,000) | Potency, µM (doses to about 46.2 µM), for inactives: at the highest dose activity change, negative = growth inhibition, actives largely listed as inhibitors | chicken DT40 Tdp1-/-;hTDP1 cells + 20 nM CPT, ATP luminescence, 48 h; note: potency is the fitted concentration of half-maximal effect; % is set by controls: 0 for no effect and ±100 for the full control effect; nearly all actives have a fitted effect of over 55% in size
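Chicken DT40 Tdp1-/- cells stably complemented with human TDP1 were seeded at 400 cells/well in medium containing 20 nM camptothecin, exposed to pin-transferred compounds, and grown at 37 °C for at least 48 hr. Viability was read as ATP luminescence.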
DT40 TDP1 no CPT: qHTS for Inhibitors of human tyrosyl-DNA phosphodiesterase 1 (TDP1): qHTS in cells in absence of CPT; DT40 Tdp1-/- hTDP1 cells, no CPT, ATP luminescence, 48 h; Potency, µM (titrated, usually from 46.2 µM), for inactives: at the top dose activity change, negative = growth inhibition, actives largely listed as inhibitors; actives 15% (n = 420,000); note: potency is the fitted concentration of half-maximal effect; % is set by controls: 0 for no effect and ±100 for the full control effect; nearly all actives have a fitted effect of over 55% in size
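Stably hTDP1-transfected Tdp1-null chicken DT40 cells were treated with library compounds minus camptothecin and grown for at least 48 hr at 37 °C, after which cellular ATP was quantified by luminescence.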
TGFb inhibitor: qHTS for Inhibitors of TGF-b; actives 1.2% (n = 410,000); Potency, µM (top dose mostly 46.1 µM), for inactives: at the highest dose activity, negative = inhibition, actives largely listed as inhibitors; AID 588855, 2011; HepG2 CAGA-GFP TGF-b/SMAD3 reporter, GFP fluorescence, 18 h; TGF-beta stimulated, 500 pg/mL final; note: potency is the fitted concentration of half-maximal effect; % is set by controls: 0 for no effect and ±100 for the full control effect; nearly all actives have a fitted effect of over 65% in size
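Using HEPG2 CAGA-GFP reporter cells at 1000 cells/well, we pinned test compounds, stimulated with recombinant TGF-beta (500 pg/mL final) and measured total well GFP after 18 h.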
ASM inhibitor: Inhibitors of Secretory Acid Sphingomyelinase (S-ASM): qHTS; Sphingomyelin phosphodiesterase (Homo sapiens), P17405; placental ASM, HMU-PC fluorogenic substrate, 60 min; Potency, µM (titrated, usually from 57.5 µM), for inactives: at the highest dose activity change, negative = inhibition, usual class: inhibitors; actives 0.006% (n = 340,000); note: potency is the fitted concentration of half-maximal effect
Target sequence (P17405 47-631 limits assumed): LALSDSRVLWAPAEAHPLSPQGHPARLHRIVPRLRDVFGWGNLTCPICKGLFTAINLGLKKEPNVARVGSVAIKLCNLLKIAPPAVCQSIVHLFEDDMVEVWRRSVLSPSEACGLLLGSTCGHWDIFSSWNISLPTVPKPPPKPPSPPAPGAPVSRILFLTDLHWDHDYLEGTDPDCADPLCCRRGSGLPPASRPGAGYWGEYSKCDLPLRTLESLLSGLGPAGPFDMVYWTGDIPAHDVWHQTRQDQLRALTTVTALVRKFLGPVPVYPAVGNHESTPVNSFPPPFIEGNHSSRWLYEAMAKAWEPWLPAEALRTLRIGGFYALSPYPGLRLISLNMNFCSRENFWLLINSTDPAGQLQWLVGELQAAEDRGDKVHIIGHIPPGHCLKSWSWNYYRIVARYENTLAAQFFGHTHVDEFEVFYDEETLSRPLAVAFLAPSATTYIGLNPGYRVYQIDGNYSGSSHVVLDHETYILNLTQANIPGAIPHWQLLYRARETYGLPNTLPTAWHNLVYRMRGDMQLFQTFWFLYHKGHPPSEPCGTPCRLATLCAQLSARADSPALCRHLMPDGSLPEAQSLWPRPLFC
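Fluorescence read-out (Ex 386 nm, Em 447 nm) after stopping the reaction at pH 10. Enzyme: ASM from human placenta; substrate HMU-PC0, 9 uM final; 60 min, 37 °C. Compound preincubation 10 min, ambient temperature.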
IL-1B inflam inh: qHTS for Inhibitors of Inflammasome Signaling: IL-1-beta AlphaLISA Primary Screen; THP-1 LPS/ATP IL-1B secretion, AlphaLISA, 16 h; stronger effect = lower value; activity change, % at 57.5 µM; actives 4.7% (n = 360,000); in the data active = activity change below about -50%; inconclusive = mostly about -30% to -49%; note: % is set by controls: 0 for no effect and ±100 for the full control effect
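THP-1 cells pretreated 1 hr with compounds (up to 57.5 uM final), then stimulated with LPS (250 ng/mL final) plus ATP (1.25 mM final); secreted IL-1B measured by AlphaLISA after 16 hr, decreased signal indicating inhibition.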
HepG2 tox: qHTS for Inhibitors of TGF-b: Cytotox Counterscreen; HepG2 CAGA-GFP viability, ATP luminescence, 18 h; Potency, µM (doses to about 46.1 µM), without a hit: at the highest dose activity change, negative = cytotoxicity, most hits filed as cytotoxic; actives 0.76% (n = 410,000); note: potency is the fitted concentration of half-maximal effect
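HepG2 CAGA-GFP cells (1000/well, DMEM with 1% FBS) received compound, then TGF-beta at 500 pg/mL final, and were incubated 18 hours at 37 degrees C. Viability was read by CellTiter-Glo luminescence. Media-only wells were set as complete cell-killing and DMSO as no toxicity.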
* marks the source's active call; other numbers are inactive results; i = inactive; ? = inconclusive; / = not tested or not shown; [ ] = remark or other dose. Unless noted, calls come from the whole dose curve; as a rule, active = well fitted curve in the direction sought with a large enough effect; inconclusive = small, poorly fitted or top-dose-only effect, or another doubt; inactive = no such curve, though single readings can be large; an effect the other way counts as inactive or inconclusive.

SMILES	DT40 TDP1 CPT	DT40 TDP1 no CPT	TGFb inhibitor	ASM inhibitor	IL-1B inflam inh	HepG2 tox
CC(C)Oc1ccc(CN=C(N)N=C(N)N)cc1Cl	?	13µM*	-11.2%	0.9%	-27.5	-15.8%
COc1ccc2c(CNC3CCCC3)c(C(=O)O)n(Cc3ccccc3C)c2c1	?	?	-6.1%	/	/	-10.5%
COC(=O)c1cc2oc(C)cc2n1Cc1cccc(Cl)c1	?	?	87.9%	/	/	76.9%
O=C(Cn1cnc2c(nnn2Cc2ccc(Cl)cc2)c1=O)N1CCCc2ccccc21	?	?	?	-6.3%	7.1	-13.3%
CCCCn1nnnc1C(c1ccccc1)N1CCN(c2ccccc2)CC1 (stereo not given)	?	?	/	/	-12.2	/
CCC(CC)NC(=O)CN(c1ccccc1OC)S(=O)(=O)c1cccs1	-15.3%	-28.3%	0.3%	-0.2%	3.8	-4.2%
CCOC(=O)C/C(N)=N/NC(=O)c1ccc(Cl)cc1Cl	10.6%	-16.3%	-3.6%	0.0%	22.5	-3.4%
CCOC(=O)c1sc(NC(=O)c2cc3n(n2)C(C(F)(F)F)CC(c2cccs2)N3)c(C(=O)OCC)c1C (stereo not given)	?	13µM*	2.3%	1.7%	-14.2	3.8%
O=C(Nc1nc(-c2ccc(Cl)s2)cs1)c1ccccc1	?	?	-14.2%	-7.7%	-5.3	-20.6%
CCN(Cc1nc2cc(Cl)ccc2c(=O)[nH]1)C(=O)c1cc(C2CC2)nn1-c1ccccc1	5.17µM*	2.91µM*	?	-5.9%	17.5	-5.9%
Nc1nc(Oc2ccc(F)cc2)c(Br)c(=O)[nH]1	-24.1%	3.8%	-12.2%	-1.1%	54.8	-12.1%
O=C(Nc1ccc2oc(-c3ccncc3)nc2c1)c1ccccc1F	-5.8%	-11.2%	-20.1%	55.4%	-14.7	-20.4%
CN(C)N=C1c2cc(S(=O)(=O)N(C)C)ccc2-c2ccc(S(=O)(=O)N(C)C)cc21	4.61µM*	2.91µM*	1.3%	?	9.0	-23.8%
Cc1ccccc1CNC(=O)C(=O)NCCC1CCCCN1S(=O)(=O)c1cccs1 (stereo not given)	18.4µM*	?	-21.7%	/	-23.5	-32.7%
COc1cc2nc(N3CCCN(C)CC3)nc(NC3CCOCC3)c2cc1OC	11.2µM*	7.08µM*	/	/	/	/
C(=NN=C1c2ccccc2-c2ccccc21)c1c[nH]c2ccccc12	?	?	?	-27.0%	-102.7*	6.7%
COc1ccc(Cl)cc1NC(=O)c1ccc2nc(Cc3ccccc3)oc2c1	?	?	-8.9%	/	/	-33.1%
CCOC(=O)c1c(S(=O)(=O)N2CCC(C(=O)Nc3ccc(C)cc3C)CC2)c(C)n(C)c1C	-11.4%	-16.8%	0.8%	/	/	-3.2%
C[N+]1(CC(=O)c2ccc(O)c(O)c2)CCOCC1	?	-16.6%	3.5%	/	/	-10.8%
CC1Cc2nc(SCC(=O)N3CCCCC3)n(C)c(=O)c2S1 (stereo not given)	-3.6%	?	-9.3%	/	3.7	-0.9%
COc1ccc(C)cc1N(CC(=O)NCCSCc1cccc(Cl)c1)S(C)(=O)=O	16.4µM*	?	4.8%	2.0%	-9.3	0.6%
O=C(CCSCCC(=O)NN=Cc1ccccc1O)NN=Cc1ccccc1O	-24.3%	-23.7%	?	i	29.0	-37.4%
COc1ccccc1Nc1nnc(SCC(=O)NC2CC2)s1	11.0%	-15.8%	22.2%	4.6%	-19.8	-2.5%
CCCCn1c(C2CC(=O)N(c3ccc(OCC)cc3)C2)nc2ccccc21 (stereo not given)	20.6µM*	?	?	/	/	-41.4%
Cc1cc(CN(C)C(=O)CC2C(=O)NCCN2Cc2c(F)cccc2Cl)on1 (stereo not given)	-13.0%	-24.1%	4.0%	11.4%	-11.8	-31.0%
SMILES	DT40 TDP1 CPT	DT40 TDP1 no CPT	TGFb inhibitor	ASM inhibitor	IL-1B inflam inh	HepG2 tox
CCOc1ccccc1N1CCN(C(=O)c2c(CC)noc2C)CC1	-4.8%	-8.1%	?	/	12.1	8.2%
C=CCn1c(SCCCc2ccccc2)nc2c1c(=O)[nH]c(=O)n2C	?	25.9µM*	13.1%	-11.0%	53.9	-15.4%
CC(C)(C)c1ccc(Oc2ccc(NC(=O)CCC(=O)OCC(=O)c3ccccc3)cc2)cc1	14.6µM*	13µM*	?	/	/	-54.9%
c1ccc(Nc2nc(NCC3CCCO3)c3ccccc3n2)cc1 (stereo not given)	3.66µM*	3.26µM*	?	39.9%	-100.8*	-17.5%
COc1ccc(-c2csc3ncnc(NCCCO)c23)cc1	?	8.2µM*	-1.3%	0.9%	?	3.1%
CCOc1cccc2cc(-c3csc(NC(=O)CCC(=O)N4CCC(C)CC4)n3)c(=O)oc12	?	16.4µM*	-3.3%	39.0%	-1.8	-11.5%
CCN(CC(=O)Nc1ccc2c(c1)OCCO2)C(=O)c1ccc(CS(C)(=O)=O)cc1	-6.6%	2.0%	14.5%	-0.1%	24.5	-6.4%
Cc1ccc(/C=N/NC(=O)CCCOc2ccc(Cl)cc2Cl)cc1	8.2µM*	10.3µM*	-1.3%	?	-77.0*	-62.1%
CC(=O)Nc1c(-c2ccc3ccccc3c2)nc2ccccn12	-11.8%	-3.4%	-4.9%	-0.3%	-5.8	-8.6%
CCCOc1cc2c(C#N)c(N3CCCC3)nc(N)c2c(N)n1	-25.6%	-25.6%	?	169.8%	-19.6	-8.2%
Cc1cc(NC(=O)C(C)SCC(=O)Nc2ccc(Br)cc2Br)no1 (stereo not given)	?	13µM*	12.8%	/	-5.3	-15.8%
Cc1nn(-c2ccccc2)c(C)c1NC(=O)COC(=O)Cc1cccc(C(F)(F)F)c1	-0.6%	2.0%	10.8%	0.4%	1.3	10.1%
Cc1ccc(NC(=O)CSc2nc3ccccc3c(=O)n2CCCN2CCCCC2)cc1Cl	20.6µM*	20.6µM*	?	-8.8%	-87.5*	14.1µM*
